Reference: PubChem BioAssay (Tox21)
“And” between values parts separate entries of the source, which are not always exact repeats. Equal values may be shown once. Records with an inconclusive call do not appear. More than one record can exist for a structure, and the calls need not agree. The source made the active and inactive calls. Unless noted, the call rests on the fitted dose curve; in most records, active means well fitted curve in the direction sought with a large enough effect in the repeat runs; inconclusive means weak or mixed curves; inactive means no such curve, though single readings can be large; an effect the other way counts as inactive or inconclusive.

Key:
[1] = qHTS assay to identify small molecule antagonists of the retinoid-related orphan receptor gamma (ROR-gamma) signaling pathway - cell viability counter screen (AID 1159520); further: nearly all actives have a fitted effect of over 50% in size; further: potency means the concentration at half of the fitted maximal effect
In short: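 Cytotoxicity was read from cellular ATP (CellTiter-Glo luminescence) after 16 hr at 37 C with 1 uM doxycycline induction. The inducer was added 2 hr after compound transfer to Tet-on ROR gamma CHO cells.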

[2] = biological target: Nuclear receptor ROR-gamma (Homo sapiens) (UniProt P51449); test: qHTS assay to identify small molecule antagonists of the retinoid-related orphan receptor gamma (ROR-gamma) signaling pathway (AID 1159521; further: nearly all actives have a fitted effect of over 50% in size; further: potency means the concentration at half of the fitted maximal effect)
In short: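 Inducible-expression reporter assay: doxycycline (1 uM final) switched on RORγ in CHO cells bearing a ROR response element-luciferase construct, with test compounds present from 2 h beforehand. Decreased luminescence after 16 h defined antagonist activity.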

[3] = qHTS assay to identify small molecule agonists of the AP-1 signaling pathway - cell viability counter screen (AID 1159525; calls by dose curve; further: nearly all actives have a fitted effect of over 55% in size; further: potency means the concentration at half of the fitted maximal effect)
In short: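 Intracellular ATP by Cell Titer Glo luminescence (30 min, RT) in the same ME-180 AP-1-bla wells after the 5 h compound exposure at 37 °C. Normalised to tetra n-octyl ammonium bromide and DMSO controls.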

[4] = qHTS assay to identify small molecule agonists of the AP-1 signaling pathway (AID 1159526; calls by dose curve; further: on the % scale 0 is the no-effect control and ±100 the full control effect)
[5] = biological target: Retinoic acid receptor RXR-alpha (Homo sapiens) (UniProt P19793); test: qHTS assay to identify small molecule agonists of the RXR signaling pathway (AID 1159527; calls by dose curve; further: on the % scale 0 is the no-effect control and ±100 the full control effect; nearly all actives have a fitted effect of over 35% in size)
In short: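 Compounds in DMSO were added to RXR-alpha-UAS-bla HEK 293T cells kept in 2% charcoal-stripped serum, and incubated 16 hr at 37 C with 5% CO2. Reporter signal came from a 2 hr B/G FRET substrate step.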

[6] = qHTS assay to identify small molecule agonists of the RXR signaling pathway - cell viability counter screen (AID 1159529); further: nearly all actives have a fitted effect of over 50% in size; further: potency means the concentration at half of the fitted maximal effect
In short: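 Counter screen: CellTiter-Glo luminescence. Cells: RXR-alpha-UAS-bla HEK 293T. Medium: 2% charcoal-stripped FBS. Treatment: 16 h, 37 C. Reagent incubation: 30 min, RT.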

[7] = qHTS assay to identify small molecule antagonists of the peroxisome proliferator-activated receptor delta (PPARd) signaling pathway - cell viability counter screen (AID 743213); further: nearly all actives have a fitted effect of over 50% in size; further: potency means the concentration at half of the fitted maximal effect
In short: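 CellTiter-Glo was added to PPARd-bla HEK293H wells following 17 h compound treatment in the presence of 300 nM L165041. Luminescence was recorded after 30 min at room temperature.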

[8] = qHTS assay to identify small molecule antagonists of the farnesoid-X-receptor (FXR) signaling pathway - cell viability counter screen (AID 743221; active means well fitted cell-killing curve with a large enough effect in the repeat runs, not every such curve was filed as active; further: nearly all actives have a fitted effect of over 50% in size; further: potency means the concentration at half of the fitted maximal effect)
In short: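 Cytotoxicity is taken from ATP luminescence (CellTiter-Glo, 30 min, room temperature) in FXR-bla HEK 293T cells previously incubated 16 h at 37 C with compound and chenodeoxycholic acid at 50 uM final.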

[9] = qHTS assay to identify small molecule agonists of the vitamin D receptor (VDR) signaling pathway - cell viability counter screen (AID 743224); further: nearly all actives have a fitted effect of over 50% in size; further: potency means the concentration at half of the fitted maximal effect
In short: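 CellTiter-Glo viability readout on VDR-bla cells, measured after 16 h of compound treatment at 37C in the same wells.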

[10] = qHTS assay to identify small molecule antagonists of the vitamin D receptor (VDR) signaling pathway - cell viability counter screen (AID 743225); further: nearly all actives have a fitted effect of over 50% in size; further: potency means the concentration at half of the fitted maximal effect
In short: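 Same-well multiplex: following 16 h treatment of HEK 293T cells carrying a UAS-driven beta-lactamase reporter with compound and agonist (3 nM final), and a 2 h FRET substrate step, CellTiter-Glo was added and luminescence read after 30 min.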

[11] = qHTS assay to identify small molecule agonists of the endoplasmic reticulum stress response signaling pathway - cell viability counter screen (AID 1159517; calls by dose curve; further: nearly all actives have a fitted effect of over 50% in size; further: potency means the concentration at half of the fitted maximal effect)
In short: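 After overnight attachment, ESRE-bla HeLa cells were treated with Tox21 library compounds for 5 hr. CellTiter-Glo luminescence, read 30 min post-addition at room temperature, reported viability.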

[12] = biological target: Vitamin D3 receptor (Homo sapiens) (UniProt P11473); test: qHTS assay to identify small molecule agonists of the vitamin D receptor (VDR) signaling pathway (AID 743222; calls by dose curve; further: on the % scale 0 is the no-effect control and ±100 the full control effect)
In short: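 Tox21 cell reporter format: VDR-bla line, 16 h compound exposure in 5% CO2 at 37C, then fluorescence intensity after 2 h with LiveBLAzer B/G FRET substrate.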

[13] = biological target: Peroxisome proliferator-activated receptor delta (Homo sapiens) (UniProt Q03181); test: qHTS assay to identify small molecule agonists of the peroxisome proliferator-activated receptor delta (PPARd) signaling pathway (AID 743212; calls by dose curve;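 further: HEK293H cells with PPARd UAS beta-lactamase reporter GeneBLAzer system; on the % scale 0 is the no-effect control and ±100 the full control effect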)
In short: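 Steps: seed PPARd-bla HEK293H cells; incubate 5 h, 37 C, 5% CO2; add compounds in DMSO; incubate, 37 C; add LiveBLAzer B/G FRET substrate; hold 2 h at room temperature; measure fluorescence.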

[14] = biological target: Peroxisome proliferator-activated receptor delta (Homo sapiens) (UniProt Q03181); test: qHTS assay to identify small molecule antagonists of the peroxisome proliferator-activated receptor delta (PPARd) signaling pathway (AID 743215; active means well fitted inhibition curve with a large enough effect in the signal ratio in the repeat runs, not every such curve was filed as active; the % refers to the signal ratio;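 further: cells stimulated with agonist L165041 at 300 nM final during compound exposure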; further: potency means the concentration at half of the fitted maximal effect)
In short: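 Here, a reporter line (HEK293H, beta-lactamase under a UAS) measures PPARd signaling. Compounds are tested against agonist L165041 at 300 nM final concentration over 17 h at 37 C, with fluorescence read after substrate.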

[15] = biological target: Bile acid receptor (Homo sapiens) (UniProt Q96RI1); test: qHTS assay to identify small molecule antagonists of the farnesoid-X-receptor (FXR) signaling pathway (AID 743217; active means well fitted inhibition curve with a large enough effect in the signal ratio in the repeat runs, not every such curve was filed as active; the % refers to the signal ratio; further: potency means the concentration at half of the fitted maximal effect)
In short: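 Test compounds are pin-transferred onto FXR-bla HEK 293T cells, then chenodeoxycholic acid is added at 50 uM final. After 16 h at 37 °C, LiveBLAzer B/G substrate is applied for 2 h at room temperature and fluorescence read.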

[16] = biological target: Bile acid receptor (Homo sapiens) (UniProt Q96RI1); test: qHTS assay to identify small molecule agonists of the farnesoid-X-receptor (FXR) signaling pathway (AID 743220; active means well fitted activation curve with a large enough effect in the signal ratio in the repeat runs, not every such curve was filed as active; the % refers to the signal ratio; further: on the % scale 0 is the no-effect control and ±100 the full control effect)
In short: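 FXR-UAS-bla HEK 293T cells carrying a UAS-driven beta-lactamase reporter were plated for 5 h at 37C/5% CO2, then exposed to DMSO-dissolved Tox21 10K compounds for 16 h at 37C. A LiveBLAzer B/G FRET substrate was loaded for 2 h at room temperature before fluorescence reading.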

[17] = qHTS assay to identify small molecule agonists of the farnesoid-X-receptor (FXR) signaling pathway - cell viability counter screen (AID 743218); further: nearly all actives have a fitted effect of over 45% in size; further: potency means the concentration at half of the fitted maximal effect
In short: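 Quantitative HTS counter screen measuring ATP-based viability via CellTiter-Glo luminescence in HEK 293T cells carrying a UAS-driven beta-lactamase reporter, after 16 h compound exposure at 37 C.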

[18] = biological target: Vitamin D3 receptor (Homo sapiens) (UniProt P11473); test: qHTS assay to identify small molecule antagonists of the vitamin D receptor (VDR) signaling pathway (AID 743223; active means well fitted inhibition curve with a large enough effect in the signal ratio in the repeat runs, not every such curve was filed as active; the % refers to the signal ratio; further: potency means the concentration at half of the fitted maximal effect)
In short: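 Quantitative HTS in VDR-bla reporter cells stimulated with 1alpha,25-dihydroxyvitamin D3, 3 nM final. Compound exposure 16 h, 37C, 5% CO2. Read-out: beta-lactamase FRET substrate fluorescence, 2 h RT.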

Measured: Potency

Chain of Bile acid receptor (Homo sapiens) (Q96RI1 whole entry, looked up): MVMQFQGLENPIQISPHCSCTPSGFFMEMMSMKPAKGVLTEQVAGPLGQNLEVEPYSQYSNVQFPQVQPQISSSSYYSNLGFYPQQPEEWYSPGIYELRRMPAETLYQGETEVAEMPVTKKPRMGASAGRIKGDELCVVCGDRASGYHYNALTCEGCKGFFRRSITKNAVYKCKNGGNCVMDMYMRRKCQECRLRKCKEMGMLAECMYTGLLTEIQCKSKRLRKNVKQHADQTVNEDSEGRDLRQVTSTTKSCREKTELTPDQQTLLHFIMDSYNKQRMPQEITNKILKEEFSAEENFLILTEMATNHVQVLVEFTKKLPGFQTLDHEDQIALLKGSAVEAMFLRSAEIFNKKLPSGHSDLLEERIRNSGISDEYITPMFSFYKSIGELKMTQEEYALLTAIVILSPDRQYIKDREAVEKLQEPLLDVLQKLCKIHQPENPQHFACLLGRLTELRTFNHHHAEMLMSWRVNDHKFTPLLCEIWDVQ
Chain of Peroxisome proliferator-activated receptor delta (Homo sapiens) (Q03181 whole entry, looked up): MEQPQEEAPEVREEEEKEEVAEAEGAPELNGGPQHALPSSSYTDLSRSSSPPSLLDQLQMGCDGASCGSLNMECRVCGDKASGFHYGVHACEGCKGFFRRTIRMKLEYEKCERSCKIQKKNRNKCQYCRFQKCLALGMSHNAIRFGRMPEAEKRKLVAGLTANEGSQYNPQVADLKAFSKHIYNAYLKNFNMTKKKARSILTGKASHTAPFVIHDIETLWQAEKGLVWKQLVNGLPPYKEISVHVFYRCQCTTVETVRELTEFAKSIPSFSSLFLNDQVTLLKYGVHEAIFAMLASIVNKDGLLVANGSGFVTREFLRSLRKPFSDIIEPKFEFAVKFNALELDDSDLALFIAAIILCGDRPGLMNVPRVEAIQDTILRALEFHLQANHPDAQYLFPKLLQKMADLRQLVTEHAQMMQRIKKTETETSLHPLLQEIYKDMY
Chain of Vitamin D3 receptor (Homo sapiens) (P11473 whole entry, looked up): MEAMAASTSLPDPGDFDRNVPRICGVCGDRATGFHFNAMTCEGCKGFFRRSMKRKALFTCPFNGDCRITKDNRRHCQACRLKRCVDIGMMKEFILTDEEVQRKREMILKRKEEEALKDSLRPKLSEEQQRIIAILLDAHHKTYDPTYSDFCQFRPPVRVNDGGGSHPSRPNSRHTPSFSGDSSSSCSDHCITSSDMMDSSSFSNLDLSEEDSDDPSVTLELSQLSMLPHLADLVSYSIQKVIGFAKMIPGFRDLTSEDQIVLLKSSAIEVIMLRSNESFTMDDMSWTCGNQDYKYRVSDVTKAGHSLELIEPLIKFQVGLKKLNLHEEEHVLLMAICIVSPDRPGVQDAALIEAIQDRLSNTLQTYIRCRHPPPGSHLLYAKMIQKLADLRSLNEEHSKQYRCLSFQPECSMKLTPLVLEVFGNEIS
Chain of Retinoic acid receptor RXR-alpha (Homo sapiens) (P19793 whole entry, looked up): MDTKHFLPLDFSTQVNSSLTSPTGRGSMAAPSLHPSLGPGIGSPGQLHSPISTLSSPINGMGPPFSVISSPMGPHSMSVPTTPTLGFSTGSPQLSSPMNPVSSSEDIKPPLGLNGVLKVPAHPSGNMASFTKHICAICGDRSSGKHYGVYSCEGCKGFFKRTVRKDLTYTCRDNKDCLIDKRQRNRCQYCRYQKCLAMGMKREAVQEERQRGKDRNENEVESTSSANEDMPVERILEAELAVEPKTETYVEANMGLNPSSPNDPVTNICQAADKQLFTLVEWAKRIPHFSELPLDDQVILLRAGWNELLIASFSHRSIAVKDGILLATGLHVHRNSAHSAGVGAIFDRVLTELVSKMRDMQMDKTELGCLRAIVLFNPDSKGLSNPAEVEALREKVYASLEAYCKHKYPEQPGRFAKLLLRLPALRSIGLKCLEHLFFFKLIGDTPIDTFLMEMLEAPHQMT

ClCc1ccccc1CCl
active: [1] 43.3 µM | [2] 54.5 µM
inactive: [3] | [4] | [5] | [6]

CCCCCCCCCCCCCCCC[n+]1ccccc1
active: [7] 25.7 µM and 21.9 µM and 24.2 µM | [8] 51.3 µM and 43.6 µM and 29.8 µM | [9] 25.7 µM [middle of 4 runs] | [10] 24.2 µM [middle of 4 runs] | [11] 34.7 µM and 34.2 µM and 12 µM | [3] 32.3 µM and 54.9 µM and 43 µM | [6] 17.1 µM [middle of 4 runs]

CC(C)Oc1cccc(NC(=O)c2ccccc2C(F)(F)F)c1
inactive: [8] | [12] | [9] | [11] | [1] | [3] | [4]

ClC1=C(Cl)[C@]2(Cl)[C@@H]3[C@@H](Cl)[C@H](Cl)C[C@@H]3[C@@]1(Cl)C2(Cl)Cl
inactive: [1] | [2] | [3] | [4] | [5] | [6]

CCOP(=S)(OCC)SCCS(=O)(=O)CC
inactive: [1] | [2] | [3] | [4] | [5] | [6]

O=C(CCCN1CCC2(CC1)C(=O)NCN2c1ccccc1)c1ccc(F)cc1
inactive: [13] | [7] | [14] | [15] | [16] | [8] | [11] | [2] | [3] | [6]

Cc1cc(C(C)(C)c2cc(C)c(O)c(C)c2)cc(C)c1O
inactive: [13] | [16]
active: [7] 42.2 µM | [17] 47.4 µM | [11] 59.6 µM | [6] 47.4 µM

C=CC(=O)N(C)C
inactive: [1] | [2] | [3] | [4] | [5] | [6]

Oc1ccc(C2(c3ccc(O)cc3)CCCCC2)cc1
active: [7] 46.4 µM | [14] 46.4 µM | [9] 46.4 µM | [10] 36.8 µM | [11] 46.4 µM | [6] 36.8 µM
inactive: [13] | [16]

CC1(C)CN=C(NN=C(/C=C/c2ccc(C(F)(F)F)cc2)/C=C/c2ccc(C(F)(F)F)cc2)NC1
active: [7] 6.92 µM | [15] 19.5 µM | [8] 15.5 µM | [18] 13.8 µM | [9] 6.92 µM | [10] 11 µM | [11] 49 µM | [1] 24.3 µM | [3] 43.6 µM | [6] 13.8 µM

CCc1ccccc1C
inactive: [1] | [2] | [3] | [4] | [5] | [6]

COCC(=O)N(c1c(C)cccc1C)[C@H](C)C(=O)OC
inactive: [1] | [2] | [3] | [4] | [5] | [6]

CSCCCN=C=S
inactive: [7] | [8] | [10] | [2] | [3] | [4] | [5] | [6]
active: [11] 19.5 µM

Clc1ccc(-c2ccccc2)cc1
inactive: [1] | [2] | [3] | [4] | [5] | [6]

C=CC(=O)OCC(COC(=O)C=C)(COC(=O)C=C)COC(=O)C=C
active: [7] 12.3 µM | [17] 7.76 µM | [8] 21.9 µM | [9] 7.76 µM | [10] 6.92 µM | [11] 12.3 µM | [2] 3.44 µM | [6] 17.4 µM

CCCCCCCCCCCCCCCC[N+](C)(C)C
active: [7] 21.1 µM and 3.89 µM | [17] 14.9 µM and 43.6 µM | [8] 23.7 µM and 49 µM | [10] 21.1 µM and 21.9 µM and 23.9 µM | [11] 23.7 µM and 43.6 µM | [2] 7.42 µM and 12.2 µM and 5.96 µM | [6] 10.6 µM and 24.5 µM and 12 µM

Cn1cc(C2=C(c3cn(C4CCN(Cc5ccccn5)CC4)c4ccccc34)C(=O)NC2=O)c2ccccc21
inactive: [7] | [14] | [16] | [8] | [10] | [11] | [1] | [6]
active: [17] 16.8 µM

Clc1ccc(CO/N=C(\Cn2ccnc2)c2ccc(Cl)cc2Cl)c(Cl)c1
inactive: [13] | [7] | [14] | [8] | [9]
active: [11] 23.9 µM | [1] 26.6 µM

ClC1=C(Cl)C2(Cl)C3C(Cl)C=CC3C1(Cl)C2(Cl)Cl (centres undefined)
inactive: [13] | [7] | [14] | [8] | [10]
active: [9] 43.6 µM | [11] 55.2 µM | [1] 68.9 µM | [3] 43.8 µM | [6] 34.7 µM

CCC(C)c1cc([N+](=O)[O-])cc([N+](=O)[O-])c1OC(=O)C=C(C)C (centres undefined)
active: [2] 17.2 µM
inactive: [16] | [8] | [11] | [3]

Nc1ccc(Sc2ccc(N)cc2)cc1
inactive: [16] | [12] | [11] | [2] | [3]

CC(=O)C(Cl)(Cl)Cl
inactive: [15] | [17] | [8] | [11] | [3]
active: [2] 9.35 µM

Oc1ccc(C(c2ccc(O)cc2)(C(F)(F)F)C(F)(F)F)cc1
active: [11] 49 µM | [6] 48.8 µM
inactive: [13] | [7] | [14] | [17] | [8] | [12] | [5]
inactive and 38.9 µM (active): [10]
inactive and 54.9 µM (active): [9]

N#C/C=C/c1ccccc1
inactive: [1] | [2] | [3] | [4] | [5] | [6]

Clc1ccc(C(c2ccccc2Cl)C(Cl)(Cl)Cl)cc1 (centres undefined)
active: [17] 62.1 µM | [11] 43.9 µM | [2] 40.2 µM | [3] 36.1 µM | [6] 49.3 µM and 25.6 µM
inactive: [13] | [7] | [14] | [8] | [12]

CC(=O)OC1(c2ccccc2)CCN(CCc2ccccc2)CC1
not listed: [2] | [4] | [12] | [15] | [16] | [18]
inactive: all other assays above

CC(=O)/C=C/c1ccc2c(c1)OCO2
active: [14] 43.9 µM
not listed: [3] | [5] | [12] | [13] | [15] | [18]
inactive: all other assays above

N#C/C=C/C#N
active: [17] 51.3 µM
not listed: [3] | [12] | [13] | [15] | [16] | [18]
inactive: all other assays above

CC[C@H]1C[C@@H]2C[C@H]3c4[nH]c5ccc(OC)cc5c4CCN(C2)[C@@H]13
inactive: [8] | [10] | [11] | [1] | [2]

c1ccc(Nc2ccc3ccccc3c2)cc1
active: [3] 48.7 µM | [6] 43.4 µM
not listed: [1] | [4] | [9] | [12] | [17] | [18]
inactive: all other assays above

O=C(CCl)C(Cl)Cl
inactive: [11]
active: [14] 49.4 µM | [8] 49.4 µM | [1] 27.6 µM

c1cc[c]([Sb]([c]2ccccc2)[c]2ccccc2)cc1
active: [2] 61.1 µM
inactive: [1]

CC(C)(C)c1cc([N+](=O)[O-])cc(C(C)(C)C)c1O
inactive: [13] | [7] | [14] | [17] | [16] | [12] | [11] | [5]
active: [9] 12.3 µM | [10] 12.3 µM

CCS(=O)(=O)c1cccnc1S(=O)(=O)NC(=O)Nc1nc(OC)cc(OC)n1
inactive: [1] | [2] | [3] | [4] | [5] | [6]

CC(=O)c1ccc(-c2ccccc2)cc1
inactive: [1] | [2] | [3] | [4] | [5] | [6]
